Among the data in PubChem BioAssay are growth inhibition, inhibition and outcome values, retold here.

The nature of experiment [1]: antimalarial activity against Dd2 strain (AID 2302;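 active means growth inhibition above 50% at the single 2 µM test dose, taken to imply half-maximal potency below 2 µM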;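 further: 0% = DMSO untreated growth and 100% = chloroquine plus artemisinin killed control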). The note with it: P. falciparum Dd2 in RBCs, LDH growth readout, 72 h; at 2 µM; hits give high values.
The nature of experiment [2]: HepG2 cytotoxicity, primary screen, cytotoxicity control for P. falciparum antimalarial project, cell-based, ATP luminescence (AID 2303;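 active means inhibition above 50%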;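 further: 0% = DMSO wells and 100% = digitonin-killed cells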). The note with it: HepG2 viability, 24-48 h, at 10 µM, hits give high values.
Experiment [3] deals with L-lactate dehydrogenase (Plasmodium falciparum (isolate CDC / Honduras)) (UniProt Q27743). Description: PfLDH activity inhibition – cell lysate, 3D7 strain, counter-screen for P. falciparum growth inhibition project (AID 2304).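 Further: 0% = vehicle and 100% = reference inhibitor.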 The note with it: P. falciparum 3D7 crude extract, LDH APAD/NBT absorbance; at 2 µM; hits give high values. A general note: Counterscreens check selectivity or assay interference.
Chain of L-lactate dehydrogenase (Plasmodium falciparum (isolate CDC / Honduras)) (Q27743 whole entry, looked up): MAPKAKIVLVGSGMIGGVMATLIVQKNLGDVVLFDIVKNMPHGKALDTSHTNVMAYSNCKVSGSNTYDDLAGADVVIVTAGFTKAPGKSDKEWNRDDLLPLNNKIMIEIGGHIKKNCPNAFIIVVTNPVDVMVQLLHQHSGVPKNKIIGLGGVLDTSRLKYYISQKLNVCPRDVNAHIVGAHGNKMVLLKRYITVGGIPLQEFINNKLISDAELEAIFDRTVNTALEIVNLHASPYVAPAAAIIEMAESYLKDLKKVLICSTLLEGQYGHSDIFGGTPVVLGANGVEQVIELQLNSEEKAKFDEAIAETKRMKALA

Experiment [4] in a line: inhibition of 3D7 malaria parasite growth – strain 3D7 (AID 2306).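 Further: 0% = DMSO wells and 100% = chloroquine plus artemisinin control wells.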 The note with it: P. falciparum 3D7 erythrocytic growth, LDH absorbance, 72 h; at 2 µM; hits give high values.
The target of experiment [5] is Calcium-dependent protein kinase 1 (Plasmodium falciparum (isolate 3D7)) (UniProt P62344). Briefly: PfCDPK1 kinase inhibitors, biochemical, TCAMS library (AID 1159585; cut-off not given, nearly all actives have IC50 up to about 0.98 µM;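 further: inhibitors leave more ATP so luminescence rises with inhibition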). The note with it: recombinant PfCDPK1, Kinase-Glo ATP depletion luminescence. On the technique in general: In Kinase-Glo more light means more ATP remaining.
Chain of Calcium-dependent protein kinase 1 (Plasmodium falciparum (isolate 3D7)) (P62344 whole entry, looked up): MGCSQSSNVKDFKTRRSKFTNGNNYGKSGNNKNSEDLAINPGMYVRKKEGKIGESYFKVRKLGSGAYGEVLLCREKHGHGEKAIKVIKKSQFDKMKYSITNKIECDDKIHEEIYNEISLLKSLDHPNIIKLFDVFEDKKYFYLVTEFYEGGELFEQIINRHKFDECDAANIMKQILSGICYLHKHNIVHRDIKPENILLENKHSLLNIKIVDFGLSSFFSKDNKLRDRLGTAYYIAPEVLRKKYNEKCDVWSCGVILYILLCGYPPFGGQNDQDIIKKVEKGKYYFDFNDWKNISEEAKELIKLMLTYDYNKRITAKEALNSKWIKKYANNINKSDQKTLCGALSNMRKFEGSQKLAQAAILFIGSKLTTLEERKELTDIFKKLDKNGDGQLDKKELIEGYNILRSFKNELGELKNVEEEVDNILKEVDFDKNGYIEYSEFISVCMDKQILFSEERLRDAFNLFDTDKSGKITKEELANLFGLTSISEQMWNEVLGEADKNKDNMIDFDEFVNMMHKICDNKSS
Experiment [6] concerns the target Plasmodium falciparum protein kinase 6 (PK6, PF3D7_1337100) (UniProt Q8IDW1). Briefly: PfPK6 kinase inhibitors, biochemical, TCAMS library (AID 1159586). The note with it: recombinant PfPK6, Kinase-Glo ATP depletion luminescence.
Experiment [7] has as its target Protein kinase 7 (PK7), Plasmodium falciparum 3D7 (PF3D7_0213400) (UniProt Q7YTF7). Description: inhibition of Plasmodium PK7 catalytic activity – biochemical, TCAMS antimalarial set, Kinase-Glo luminescence (AID 1159587). The note with it: recombinant PfPK7, Kinase-Glo ATP depletion luminescence.
In experiment [8] the target is Calcium-dependent protein kinase 4 (Plasmodium falciparum (isolate 3D7)) (UniProt Q8IBS5). Briefly: PfCDPK4 kinase inhibitors, biochemical, TCAMS library (AID 1159588; cut-off not given, nearly all actives have IC50 up to about 0.91 µM). The note with it: recombinant PfCDPK4, Kinase-Glo ATP depletion luminescence.
Chain of Calcium-dependent protein kinase 4 (Plasmodium falciparum (isolate 3D7)) (Q8IBS5 whole entry, looked up): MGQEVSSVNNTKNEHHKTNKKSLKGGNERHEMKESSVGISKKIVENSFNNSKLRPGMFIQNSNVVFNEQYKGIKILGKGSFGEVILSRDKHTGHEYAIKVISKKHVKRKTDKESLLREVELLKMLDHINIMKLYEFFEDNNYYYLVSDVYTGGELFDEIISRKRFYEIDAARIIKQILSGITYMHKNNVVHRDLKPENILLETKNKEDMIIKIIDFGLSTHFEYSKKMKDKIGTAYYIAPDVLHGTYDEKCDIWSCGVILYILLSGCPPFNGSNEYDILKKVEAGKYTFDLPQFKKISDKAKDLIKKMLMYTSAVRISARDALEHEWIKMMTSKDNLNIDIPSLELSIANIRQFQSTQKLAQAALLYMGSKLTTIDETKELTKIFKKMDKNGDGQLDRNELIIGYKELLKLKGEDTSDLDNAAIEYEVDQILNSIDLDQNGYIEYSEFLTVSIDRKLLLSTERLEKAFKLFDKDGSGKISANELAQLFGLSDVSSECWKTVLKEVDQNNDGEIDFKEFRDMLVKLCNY

The structures appear in SMILES notation. A number with no mark means an inactive call. For some of these results: Measured potencies and affinities stand elsewhere. Activity calls are given as the source filed them. Unless noted, how the calls were made is not given here.

As a reminder, the inhibition is the relative decrease from the control value, in per cent.

Chain of Protein kinase 7 (PK7), Plasmodium falciparum 3D7 (PF3D7_0213400) (Q7YTF7 1-343): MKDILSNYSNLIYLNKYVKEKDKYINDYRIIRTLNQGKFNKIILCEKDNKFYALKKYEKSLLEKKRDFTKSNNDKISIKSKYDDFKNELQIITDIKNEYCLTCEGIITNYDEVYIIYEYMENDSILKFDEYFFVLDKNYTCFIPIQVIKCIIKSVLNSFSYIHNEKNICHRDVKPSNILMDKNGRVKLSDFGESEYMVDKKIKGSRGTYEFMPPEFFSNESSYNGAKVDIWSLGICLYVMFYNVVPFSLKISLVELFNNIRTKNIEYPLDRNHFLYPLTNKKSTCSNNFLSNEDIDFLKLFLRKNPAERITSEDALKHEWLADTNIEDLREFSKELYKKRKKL
Chain of Plasmodium falciparum protein kinase 6 (PK6, PF3D7_1337100) (Q8IDW1 1-305): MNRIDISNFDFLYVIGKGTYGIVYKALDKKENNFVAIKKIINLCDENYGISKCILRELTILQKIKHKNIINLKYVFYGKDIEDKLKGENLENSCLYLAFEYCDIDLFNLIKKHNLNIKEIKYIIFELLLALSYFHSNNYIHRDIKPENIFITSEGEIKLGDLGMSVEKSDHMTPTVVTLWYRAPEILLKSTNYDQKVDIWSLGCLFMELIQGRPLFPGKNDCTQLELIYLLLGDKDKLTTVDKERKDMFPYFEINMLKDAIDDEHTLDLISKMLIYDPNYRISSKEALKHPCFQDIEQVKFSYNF

As for `Cn1cncc1C(=O)Nc1ccc(-c2ccc(-c3nc4ccc(C(F)(F)F)cc4[nH]3)cc2)cc1`, the values for the growth inhibition in experiment [1] and in experiment [4] were 33% and 102% (active), respectively. For the same molecule, the inhibition in experiment [2] was 24%; in experiment [3] it was 5%. The outcome in experiment [5], in experiment [6], in experiment [7] and in experiment [8] was inactive.
`COc1cc2nc(N3CCC(CNC(=O)c4ccc(-c5ccc(-c6noc(C)n6)cc5)cc4)CC3)nc(N)c2cc1OC`: the growth inhibition in experiment [1] is 100% (active); in experiment [4], 98% (active). Moreover, the inhibition in experiment [2] was 96% (active); in experiment [3], 1%. In addition, the result in experiment [5], in experiment [6], in experiment [7] and in experiment [8] was inactive.
As to `COc1ccc(CNCc2ccc(-c3ccc(CNCCc4ccccc4)cn3)cc2)cn1`, the growth inhibition is 44% in experiment [1] and 97% (active) in experiment [4]. The inhibition is 16% in experiment [2] and 1% in experiment [3]. In addition, the outcome in experiment [5], in experiment [6], in experiment [7] and in experiment [8] was inactive.
Turning to `CS(=O)(=O)Nc1cccc(-c2cnc3[nH]cc(-c4ccc(C(=O)O)c(F)c4)c3c2)c1`, the values for the growth inhibition in experiment [1] and in experiment [4] were 76% (active) and 99% (active), respectively. The inhibition in experiment [2] is 27%; in experiment [3], 5%. The outcome in experiment [5], in experiment [6], in experiment [7] and in experiment [8] was inactive.
Regarding `O=C(Nc1ccc(-c2nc3ccccc3[nH]2)cc1)c1ccc(N2CCCC2)c([N+](=O)[O-])c1`, the growth inhibition in experiment [1] is 95% (active); in experiment [4], 100% (active). The inhibition in experiment [2] was 43%; in experiment [3], -1%. Further, the result in experiment [5], in experiment [6], in experiment [7] and in experiment [8] was inactive.
Regarding `CCOC(=O)c1ccc(NC(=O)Nc2ccc(-c3cccc(-c4nc5ccc(F)cc5[nH]4)c3)cc2)cc1`, the growth inhibition in experiment [1] was 100% (active); in experiment [4], 102% (active). The inhibition in experiment [2] is 98% (active); in experiment [3], 2%. Besides, the outcome in experiment [5], in experiment [6], in experiment [7] and in experiment [8] was inactive.
For the molecule `CCCCN(CCCC)CCCN(CCCN(CCCC)CCCC)c1cc(C)nc(Nc2ccc(Br)cc2)n1`, the growth inhibition in experiment [1] was 98% (active); in experiment [4] it was 99% (active). Moreover, the figures for the inhibition in experiment [2] and in experiment [3] were 51% (active) and -4%, respectively. In addition, the result in experiment [5], in experiment [6], in experiment [7] and in experiment [8] was inactive.
As for `Fc1ccc2nc(-c3ccc(-c4ccc(CNCCN5CCNCC5)cc4)s3)[nH]c2c1`, the results for the growth inhibition in experiment [1] and in experiment [4] were 2% and 96% (active), respectively. Also, the figures for the inhibition in experiment [2] and in experiment [3] were 24% and -1%, respectively. Moreover, the result in experiment [5], in experiment [6], in experiment [7] and in experiment [8] was inactive.
Consider `Cc1nc(N)nc(N)c1OCc1ccc(Cl)c(Cl)c1`, for which the growth inhibition is 5% in experiment [1] and 97% (active) in experiment [4]. Further, the inhibition was 14% in experiment [2] and -2% in experiment [3]. For the same molecule, the result in experiment [5], in experiment [6], in experiment [7] and in experiment [8] was inactive.
As to `O=C(N[C@@H](Cc1ccccc1)[C@H](O)CNC1CCOCC1)c1cc(C2CCCC2)cc(N2CCCCS2(=O)=O)c1`, the growth inhibition in experiment [1] was 98% (active); in experiment [4], 100% (active). In addition, the inhibition in experiment [2] was 3%; in experiment [3], -1%. Besides, the result in experiment [5], in experiment [6], in experiment [7] and in experiment [8] was inactive.
As for `CC(C)Sc1nc2c(c(=O)n1Cc1ccco1)C1(CCCCC1)Cc1ccccc1-2`, the growth inhibition in experiment [1] is 99% (active); in experiment [4], 100% (active). For the same molecule, the inhibition was 10% in experiment [2] and 0% in experiment [3]. The result in experiment [5], in experiment [6], in experiment [7] and in experiment [8] was inactive.
Consider `Nc1nccc2ccc(OC3CCCCC3)cc12`, for which the values for the growth inhibition in experiment [1] and in experiment [4] were 41% and 98% (active), respectively. Besides, the figures for the inhibition in experiment [2] and in experiment [3] were 24% and -4%, respectively. Moreover, the result in experiment [5], in experiment [6], in experiment [7] and in experiment [8] was inactive.
Turning to `c1cc(COc2ccc(C3=NCCN3)cc2)nc(COc2ccc(C3=NCCN3)cc2)c1`, the growth inhibition is 98% (active) in experiment [1] and 100% (active) in experiment [4]. The inhibition is 8% in experiment [2] and -2% in experiment [3]. Also, the outcome in experiment [5], in experiment [6], in experiment [7] and in experiment [8] was inactive.
Regarding `NC(=O)c1ccsc1NC(=O)CNC(c1ccccc1)c1ccc(Cl)cc1` (stereo not given), the growth inhibition is 89% (active) in experiment [1] and 83% (active) in experiment [4]. Besides, the inhibition is 25% in experiment [2] and -3% in experiment [3]. Also, the result in experiment [5], in experiment [6], in experiment [7] and in experiment [8] was inactive.
For `Cc1nc2ccc3ccc(CNc4ccc(C(=O)N[C@@H](CCC(=O)O)C(=O)O)c(F)c4)cc3c2c(=O)[nH]1`, the growth inhibition in experiment [1] and in experiment [4] was 96% (active) in each case. For the same molecule, the results for the inhibition in experiment [2] and in experiment [3] were 41% and -1%, respectively. In addition, the outcome in experiment [5], in experiment [6], in experiment [7] and in experiment [8] was inactive.
In the case of `CCCCN(CCCC)C(=Nc1cccc(Cl)c1Cl)Nc1ccc(C#N)cc1O`, the growth inhibition in experiment [1] is 69% (active); in experiment [4], 89% (active). Moreover, the inhibition in experiment [2] is 4%; in experiment [3], -6%. Also, the result in experiment [5], in experiment [6], in experiment [7] and in experiment [8] was inactive.
Turning to `COc1ccc2nc(C)cc(Nc3ccc(N4CCN(C)CC4)cc3)c2c1`, the figures for the growth inhibition in experiment [1] and in experiment [4] were 3% and 101% (active), respectively. In addition, the inhibition in experiment [2] was 1%; in experiment [3], -1%. Also, the result in experiment [5], in experiment [6], in experiment [7] and in experiment [8] was inactive.
Turning to `CCCC(C)NC(=O)[C@H](CC1CCCCC1)NC(=O)c1ccc(O)c(-c2ccc(OC)cc2)c1` (stereo not given in full), the growth inhibition was 37% in experiment [1] and 89% (active) in experiment [4]. Further, the inhibition is 3% in experiment [2] and 1% in experiment [3]. The outcome in experiment [5], in experiment [6], in experiment [7] and in experiment [8] was inactive.
As to `CC(C)C(=O)ONC1=NC(C)(C)N(OCCCOc2cc(Cl)c(Cl)cc2Cl)C(NOC(=O)C(C)C)=N1`, the growth inhibition in experiment [1] is 93% (active); in experiment [4], 92% (active). In addition, the figures for the inhibition in experiment [2] and in experiment [3] were 64% (active) and -9%, respectively. Besides, the result in experiment [5], in experiment [6], in experiment [7] and in experiment [8] was inactive.
`CCCN1CCN(CC(O)CNC(=O)Nc2ccc(Cl)cc2)CC1` (stereo not given): the growth inhibition in experiment [1] and in experiment [4] was 100% (active) each time. In addition, the values for the inhibition in experiment [2] and in experiment [3] were 6% and -3%, respectively. The result in experiment [5], in experiment [6], in experiment [7] and in experiment [8] was inactive.
